Test results published in PubChem BioAssay AID463173 (ICCB-Longwood Screening Facility, Harvard Medical School, 2010).
The whole screen tested about 52,000 compounds, of which about 4,300 (8.3%) were called active. For the sample, actives were picked, then their nearest neighbours and some compounds at random. A number with no mark means an inactive call. Cut-off read from the data, not from the text of the source: active = survival mostly below about 52% (no sharp cut-off); inactive = mostly above about 56%.

System: DeltatarO mutant
Assay: growth inhibition of S. aureus wild type versus tarO mutant, primary screen, teichoic acid synthesis inhibitors, RN4220, OD600 (AID 463173)
Conditions: OD600, 18 h, active compounds read low, screened at 18.75 µg/mL (by protocol)

SMILES | survival
CCCCOc1ccccc1C(=O)N(Cc1ccc(C)o1)C1CCS(=O)(=O)C1 (stereo not drawn) | 71%
Cc1cc(=O)n(Cc2ccc(F)cc2Cl)c2c1c(C)nn2-c1ccccc1 | 96%
COC(=O)c1c(NC(=O)/C(C#N)=C/c2ccccc2)sc2c1C(C(=O)OC)CC2 (stereo not drawn) | 58%
CCCCNC(=O)CSc1nc2nc(C)c(Cc3ccccc3C)c(C)n2n1 | 39% (active)
Cc1ccc(SCC(=O)Nc2ccc(O)c(-c3nc4cc(C)ccc4o3)c2)cc1 | 64%
Cc1nc2cc(-c3ccccc3)nn2c(C)c1CCC(=O)N1CCN(c2ccccc2)CC1 | 56%
CCOc1ccc(-c2cc(C)n3nc(C(=O)Nc4cc(Cl)ccc4O)cc3n2)cc1 | 62%
CCc1ccc(OCC(=O)Nc2cc3oc4ccccc4c3cc2OC)cc1 | 47% (active)
CCCCOc1ccc(Cn2c(=O)oc3ccccc32)cc1 | 127%
COc1ccc(N(CC(C)C)S(=O)(=O)c2nnc(NC(=O)c3cccs3)s2)cc1 | 42% (active)
Cc1cccc(NC(=O)N2CCN3CCCCC3C2)c1C (stereo not drawn) | 77%
CCOC(=O)c1cc(OC(=O)c2ccc(C)cc2)n(-c2ccccc2)n1 | 137%
COc1ccc(C2(C(=O)N3CCCC3)CCCC2)cc1OC | 89%
Cc1cccc(-c2c3c(nc4ncnn24)-c2ccccc2C3=O)c1 | 74%
COC(C(=O)Nc1ccc2c(c1)OCCO2)c1ccccc1 (stereo not drawn) | 87%
CCOc1ccccc1NC(=O)C(c1ccccc1)N1Cc2ccccc2C1=O (stereo not drawn) | 96%
Cc1ccc2c(=O)cc(C(=O)Nc3ccc(S(=O)(=O)N4CCCC(C)C4)cc3)oc2c1C (stereo not drawn) | 51% (active)
CCc1ccc(S(=O)(=O)c2cn(C)c3cc(N4CCOCC4)c(F)cc3c2=O)cc1 | 90%
COc1ccc(-c2cc3nc(-c4ccc(Br)cc4)cc(C(F)(F)F)n3n2)cc1 | 51%
Cc1ccc(CNC(=O)CSC2=Nc3ccccc3C3=NC(C)C(=O)N23)cc1 (stereo not drawn) | 71%
COc1ccc(CCNc2ncnc3onc(C)c23)c(OC)c1 | 100%
CC(C)(C)C(=O)NCCc1nc2ccccc2n1CCCCOc1ccccc1 | 41% (active)
CCc1cccc(NC(=O)C(Cc2ccccc2)n2cccc2)c1 (stereo not drawn) | 18% (active)
CCN1CCN(CCCNC(=O)c2ccc3c(c2)sc2nc(-c4ccc(OC)cc4)cn23)CC1 | 72%

SMILES | survival
Cc1ccc2c(c1)cc1c(=O)n(CC(=O)NCc3ccco3)nc(C)n12 | 84%
Cc1cc(C)cc(NC(=O)C(=O)NCC(c2cccnc2)N2CCN(c3ccccc3)CC2)c1 (stereo not drawn) | 56%
Cc1ccc(-c2nc(NC(=O)CSc3ncnc4sc5c(c34)CCC(C)C5)ns2)cc1 (stereo not drawn) | 69%
Cc1ccc(NC(=O)C2CCCN(S(=O)(=O)c3cccc4nsnc34)C2)c(C)c1 (stereo not drawn) | 83%
CC(C)(C)OC(=O)N1CCC(c2nnc(SCc3cccc(Cl)c3)o2)CC1 | 1% (active)
COc1cccc(N2CCN(C(=O)c3cc4c(s3)-c3ccccc3OC4)CC2)c1 | 98%
COc1ccc(CCNC(=O)C(=O)NCC(c2ccco2)S(=O)(=O)c2ccc(C)cc2)cc1 (stereo not drawn) | 134%
O=C(CSc1nc(-c2ccccc2)no1)N1CCCCC1 | 39% (active)
Cc1cc(C)cc(NC(=O)CSc2cc(C)[nH]c(=O)n2)c1 | 90%
COc1ccc2c(c1)CCc1c(C(=O)Nc3ccc(OC)cc3OC)noc1-2 | 180%
CCOC(=O)c1ccc(NC(=O)CCc2c(C)nc3c(-c4ccc(F)cc4)c(C)nn3c2C)cc1 | 61%
O=C(/C=C/c1ccccc1)N1CCN(Cc2cc(=O)n3nc(-c4ccccc4)sc3n2)CC1 | 90%
c1ccc(C2=NNC(c3nc4ccccc4[nH]3)C2)cc1 (stereo not drawn) | 60%
CCOc1ccc(CCNC(=O)c2cc3c(s2)-c2c(C)cccc2OC3)cc1 | 98%
Cc1ccc2c(c1)c(=O)c(S(=O)(=O)c1ccc(F)cc1)cn2CC(=O)Nc1ccc2c(c1)OCO2 | 70%
CCc1cccc(OCC(=O)Nc2ccc(S(=O)(=O)Nc3cc(C)nc(C)n3)cc2)c1 | 58%
CC(C)COc1ccc(-c2nnn(CC(=O)N3C(C)CCCC3C)n2)cc1 (stereo not drawn) | 69% (active)
COC(=O)CC1Oc2ccc(F)cc2-n2cc(-c3ccc(C)cc3)nc21 (stereo not drawn) | 91%
Cc1cc(Cl)ccc1NC(=O)C(=O)NCc1ccco1 | 135%
O=C(O)CSc1c[nH]c2ccccc12 | 84%
COc1ccccc1NC(=O)c1c(NC(=O)Cc2ccccc2)sc2c1CCC(C(C)(C)C)C2 (stereo not drawn) | 126%
Oc1cccc(-c2nc(-c3cccs3)c(-c3cccs3)[nH]2)c1 | 4% (active)
O=C(CSc1nc2c(oc3ccccc32)c(=O)n1Cc1ccco1)Nc1cccc(Cl)c1 | 62%
COc1ccc(NC(=O)CCCSc2nc(-c3ccco3)cc(C(F)(F)F)n2)cc1 | 55%

SMILES | survival
O=C(c1cc2c(Cl)nc3ccccc3c2s1)N1CCCCC1 | 46% (active)
Cc1ccc2oc(=O)n(CCCOc3ccc(Cl)cc3)c2c1 | -3% (active)
O=S1(=O)c2ccccc2N(Cc2ccccc2F)c2ccccc21 | 92%
N#CC(C(=O)c1ccc(F)cc1)c1nc2ccccc2[nH]1 (stereo not drawn) | 86%
O=C(NC1CCCCC1)c1cccs1 | 107%
Cc1cc(N2CCC(C)CC2)nc2ccc(NC(=O)CCC(=O)N3CCN(c4cccc(C(F)(F)F)c4)CC3)cc12 | 31% (active)
CCOc1ccccc1N1CC(c2nc3ccccc3n2CCCOc2ccccc2OC)CC1=O (stereo not drawn) | 76%
Cc1nnsc1C(=O)Oc1ccc(C(C)C)cc1 | 89%
CCc1ccc2oc(C(=O)Nc3cc(C)ccc3C)cc(=O)c2c1 | 52%
Cc1ccc2c(c1)c1c3n2CCN(C(=O)Cn2c(-c4ccccc4)noc2=O)C3CCC1 (stereo not drawn) | 90%
CC(=O)c1ccc(N2CCN(S(=O)(=O)c3c(C)nc4sc(C)cn4c3=O)CC2)cc1 | 75%
CCCC(O)=NS(=O)(=O)c1ccc(N=NN(C)C)cc1 | 94%
COc1cccc(CNC(=O)CSC2=Nc3ccccc3N=C(c3ccc(F)cc3)C2)c1 | 117%
COc1ccc(OC)c(NC(=O)c2ccc(-c3nc(COc4ccccc4)c(C)o3)cc2)c1 | 62%
O=C(NCc1ccc(F)cc1Cl)c1cc(=O)[nH]c2ccc(S(=O)(=O)N3CCCCC3)cc12 | 102%
CC(C)NC(=O)c1cnn2c(C(F)F)cc(-c3ccccc3)nc12 | 92%
COc1ccc(-c2nc3nc(C)cc(N4CCN(c5cccc(C(F)(F)F)c5)CC4)n3n2)cc1 | 45%
Cc1ccc(-c2nc(CS(=O)CC(=O)NCc3ccccc3Cl)c(C)o2)cc1 (stereo not drawn) | 54% (active)
COc1ccc(Nc2ncc(C(=O)N3CCN(c4ccc(OC)cc4)CC3)c3ccccc23)cc1 | 74%
Cc1cc(-c2nc3ncccc3o2)ccc1NC(=O)c1ccc(Br)cc1 | 174%
Cc1ccc(S(=O)(=O)c2nc(-c3ccccc3F)oc2N2CCCCC2)cc1 | 32% (active)
Brc1cccc(-c2cnn3c(-c4ccccc4)cc(-c4ccccc4)nc23)c1 | 74%
Nc1nonc1-c1nc2ccccc2n1CC(=O)Nc1cccc(Cl)c1Cl | 66%
Cc1cccc(C(=O)OCc2cc(=O)n3nc(C4CCCCC4)sc3n2)c1 | 78%

SMILES | survival
CC1=C(C(=O)Nc2cccc(C(F)(F)F)c2)C2(CCCCC2)OC1=O | 95%
Cc1ccc(NC(=O)c2oc3ccc(S(=O)(=O)N4CCCCCC4)cc3c2C)cc1Cl | 86%
CCN(CC)c1nc(-c2ccc(C(C)(C)C)cc2)nc2ccccc12 | -1% (active)
CC(C)CCNC(=O)C1CCC(Cn2c(=O)c3sccc3n(CC(=O)NC(C)C)c2=O)CC1 (stereo not drawn) | 95%
COc1ccc(-c2cc(C(F)(F)F)n3nc(C(=O)Nc4cccc(Cl)c4C)cc3n2)cc1 | 70%
Cc1cccc(-c2noc(CN(C(=O)c3ccc(C)c(C)c3)C(C)C)n2)c1 | -3% (active)
COc1c(C)cccc1C(=O)Nc1cccc2ccc(C)nc12 | -1% (active)
Cc1cc(F)ccc1NC(=O)CCS(=O)(=O)c1ccc2c(c1)CC(C)N2C(=O)C1CC1 (stereo not drawn) | 81%
COc1ccc(Cn2c(SCC(=O)NCc3ccccc3)nc3ccccc32)cc1 | 117%
CCc1ccc(NC(=O)CC2C(=O)N(c3ccc(Cl)cc3)C(=O)N2Cc2cccs2)cc1 (stereo not drawn) | 60%
CCc1cccc(C)c1NC(=O)C(CC)Sc1nncn2c1cc1occc12 (stereo not drawn) | 53% (active)
COc1ccc(C(=O)Nc2ccccc2-c2nc(-c3ccc(OC)cc3)no2)cc1 | 48%
COc1ccc(CNc2ccc(-c3ccc(OC)cc3)nn2)cc1 | 80%
O=C(COc1ccccc1)Nc1nnc2n1CCS2 | 86%
CC(=O)c1ccc(NC(=O)C2=CC(c3ccc4c(c3)OCO4)=NS(=O)(=O)N2C)cc1 | 103%
COc1ccccc1CC(=O)Nc1ccc2nc(N3CCC(C)CC3)cc(C)c2c1 | 61%
CC(=O)c1ccc(NC(=O)CC2Oc3ccc(C)cc3NC2=O)cc1 (stereo not drawn) | 85%
Cc1ccc(NC(=O)CSc2nc(=O)n(CCCN(C)C)c3c2CCC3)cc1F | 71%
CCOc1ccc2c(c1)c(=O)c(S(=O)(=O)c1ccccc1)cn2CC(=O)Nc1ccccc1OC | 70%
Cc1ccc(C)c(NC(=O)CN(CCc2ccccc2)S(=O)(=O)c2ccccc2)c1 | 46% (active)
COc1ccc(-c2cn3c(n2)sc2cc(C(=O)Nc4ccc(F)cc4Cl)ccc23)cc1 | 61%
